# Source: PubChem BioAssay AID618 (Sanford-Burnham Center for Chemical Genomics, 2007)
# In all, about 87,000 compounds went through this assay and about 540 (0.62%) were called active. How the calls were made is not given here. Only a selection was taken, and actives are over-represented in it overall. Results with a measured potency or affinity are listed apart.
# Test: inhibitors of MT1-MMP promoter transcription, cell-based, luciferase reporter, luminescence (AID 618);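 further: actives suppress MT1-MMP promoter-driven transcription so potencies describe inhibitors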
# Details: MT1-MMP promoter luciferase reporter cells
row,SMILES,outcome
1,COC(=O)c1sc(NC(=O)COc2ccc(OC)cc2)nc1C,inactive
2,c1ccc(OCCSc2nnnn2-c2ccccc2)cc1,inactive
3,CCOC(=O)N1CCN(CCC(=O)Nc2ccccc2OC)CC1,inactive
4,CC1=C(C)C(=O)N(c2ccc(C(=O)O)cc2)C1=O,inactive
5,c1c2c(cc3sc(N4CCOCC4)nc13)OCCO2,active
6,COCCNC(=O)CNS(=O)(=O)c1ccc2nc(C)sc2c1,inactive
7,CC(Cc1ccccc1)NC(=O)C1CCCNC1=O (configuration not stated),inactive
8,CN(C)CCCN1c2ccccc2Sc2ccc(Cl)cc21,inactive
9,CC1=C(C(=O)OCc2ccccc2)C(c2ccco2)C2=C(CC(C)(C)CC2=O)N1 (configuration not stated),inactive
10,CCOc1cccc2cc(-c3nnc(-c4ccccc4)o3)c(=O)oc12,inactive
11,CCCCn1c(SCC(=O)N2CCOCC2)nnc1-c1cccs1,inactive
12,Cc1nc(SCC(N)=O)[nH]c(=O)c1Cc1ccc(OC(C)C)cc1,inactive
13,COc1ccc(S(=O)(=O)Cc2ccc(C(=O)N3CCc4ccccc4C3)o2)cc1,inactive
14,O=S(=O)(Nc1ccccn1)c1ccc(C2CCCCC2)cc1,inactive
15,C=CCn1c(SCC(=C)C)nc2c1c(=O)[nH]c(=O)n2C,inactive
16,O=C(Nc1nc2ccccc2[nH]1)c1ccccc1F,active
17,CCOC(=O)c1c(C)oc2c(F)c(F)c(F)c(F)c2c1=O,active
18,Cc1cccn2c(=O)c3cc(C(=O)NCc4ccco4)c(=N)n(CCOCCO)c3nc12,inactive
19,CCC1(C)Cc2c(sc3nn[nH]c(=O)c23)CO1 (configuration not stated),inactive
20,CCN(Cc1ccccc1)S(=O)(=O)c1nc2nc(C)c(C)c(C)n2n1,inactive
21,O=C(OCc1ccccn1)c1ccc(COc2ccccc2Cl)o1,inactive
22,CCCOC(=O)c1ccc(Oc2c(-c3ccc(OC)cc3O)n[nH]c2C)cc1,inactive
23,CCC(C)n1c(SC(C)C#N)nc2ccccc2c1=O (configuration not stated),inactive
24,CC(=O)c1c(C)[nH]c(C(=O)Nc2cc(C)cc(C)c2)c1C,inactive

row,SMILES,outcome
1,COC(=O)[C@H](C)NC(=O)Nc1ccccc1F,inactive
2,CCOC(=O)CNC(=O)c1sc2nc(C)cc(C)c2c1N,inactive
3,O=C(C1CCCN(Cc2ccccc2Br)C1)N1CCCCC1 (configuration not stated),inactive
4,Cc1cc(=O)n2nc(N3CCC(C(=O)NCc4cccnc4)CC3)sc2n1,inactive
5,CN(C)c1ccc(NC(=O)CN2CCN(CC(=O)Nc3ccc(F)cc3)CC2)cc1,inactive
6,CCC(C(=O)c1ccc(O)cc1)c1ccccc1 (configuration not stated),inactive
7,Cc1cccc(C)c1Nc1nc2ccccc2o1,inactive
8,Clc1c(CSc2nc3ccccc3o2)nc2sccn12,inactive
9,O=C(CSc1nc2ccccc2[nH]1)Nc1cc(C(F)(F)F)ccc1N1CCOCC1,inactive
10,COc1ccccc1C(=O)N1CCN(c2cccc(C(F)(F)F)c2)CC1,active
11,COc1ccc(-c2nc(-c3ccccc3)c(-c3cc([N+](=O)[O-])ccc3C)[nH]2)cc1O,inactive
12,C=CCn1c(SCC(=O)c2ccccc2)nnc1-c1cc2ccccc2o1,inactive
13,COc1ccc(C(=O)Nn2cnnc2)c(OC)c1,inactive
14,Cc1nc2ccccc2n1CC(=O)OCC(=O)Nc1ccc2c(c1)OCCO2,inactive
15,CCOC(=O)C1CCCCN1C(=O)CCc1c(C)nc2ncnn2c1C (configuration not stated),inactive
16,CCCCCn1c(=O)[nH]c2cc(C(=O)N3CCN(CC)CC3)ccc2c1=O,inactive
17,NC(=O)c1ccccc1N/C=C/C(=O)c1ccccc1,active
18,COc1ccc(CCN2CCC(Nc3nc4ccccc4n3Cc3ccc(F)cc3)CC2)cc1,active
19,N#CC1=C(N)Oc2c(ccc3cccnc23)C1c1cccnc1 (configuration not stated),inactive
20,COCC(C)Nc1ncnc2c1cnn2-c1ccc(Cl)cc1 (configuration not stated),inactive
21,CCCS(=O)(=O)c1nnnn1-c1cccc(OC)c1,active
22,CCN(C(=O)CN1CCN(c2ccccc2OC)CC1)c1c(N)n(Cc2ccccc2)c(=O)[nH]c1=O,inactive
23,O=C(c1csc2c1CCCC2)N1CCN(c2ncccn2)CC1,inactive
24,CC(=O)N1CCN(CCN=CC2=C(O)CC(c3ccc(Cl)cc3)CC2=O)CC1 (configuration not stated),inactive

row,SMILES,outcome
1,CN=c1scc(C)n1/N=C/c1ccc2c(c1)OCO2,active
2,CCOc1ccccc1N1CCN(C(=O)C2c3ccccc3Oc3ccccc32)CC1,inactive
3,COc1ccc(OC)c(S(=O)(=O)NCCO)c1,inactive
4,CC(C)CN1C(=O)c2ccc(NC(=O)c3cccs3)cc2C1=O,inactive
5,CC1=C(C(=O)OCc2ccccc2)C(c2ccc3ccccc3c2)NC(=O)N1CCCCCC(=O)O (configuration not stated),inactive
6,CCOc1ccc(OCc2cccc(C(=O)O)c2)cc1,active
7,O=C(COc1ccc(Br)cc1CO)Nc1ccccc1F,inactive
8,COc1ccc2c(c1)C(C)=CC(C)(C)N2C(=O)CN1C(=O)CCC1=O,inactive
9,COc1ccc2c(c1)Sc1ccccc1N2CCN(C)C,active
10,CNc1cc(C)nc(-n2nc(C)cc2C)n1,inactive
11,O=C(Nc1ccccc1C(=O)OCn1nnc2ccccc2c1=O)c1ccco1,inactive
12,Cc1ccc(C(=O)c2nocc2C(=O)c2cccs2)cc1,inactive
13,Cc1cccc(-n2nnnc2SC(C)C(=O)NCCC2=CCCCC2)c1 (configuration not stated),inactive
14,COc1ccc(CCNC(=O)C2CCN(S(C)(=O)=O)CC2)cc1OC,inactive
15,CC(=O)Nc1ccccc1OCC(=O)c1cc(C)n(Cc2cccs2)c1C,inactive
16,CC(C)(C)c1ccc(OCC(=O)Nc2ccc(-c3nc4cccnc4o3)cc2)cc1,inactive
17,COc1ccc(-c2nnc3n2N=C(c2ccccc2)CS3)cc1OC,inactive
18,CSc1cc(-c2ccc(Cl)cc2)n(Cc2ccccc2)c(=O)c1C#N,inactive
19,Cc1ccc(-c2nc(-c3cccnc3)no2)cc1,inactive
20,Cc1ccc(-n2nc(C)c3c(C)cc(=O)[nH]c32)cc1,inactive
21,O=C(c1ccc(CS(=O)(=O)c2ccccc2)o1)N1CCOCC1,inactive
22,COc1ccc(S(=O)(=O)n2c(CCN3CCOCC3)nc3ccccc32)cc1,inactive
23,O=C1C(C=Nc2ccccc2O)=C(O)c2ccccc21,inactive
24,Cc1ccc(C(=O)NCCCNCCCNC(=O)c2ccc(C)nc2)cn1,inactive
